Laboratory results reported in PubChem BioAssay AID1159580 (chemical genetic matrix, 2015).
Values joined by “and” are separate entries in the source; they are usually repeats but may differ in a detail not shown here. Identical values can stand only once. Among all 5,500 compounds or so, about 2,000 (36%) were called active. Roughly 18% stayed inconclusive and do not appear here. Cut-off read from the data, not from the text of the source: active = normalized growth mostly below about 0.91 (no sharp cut-off); inconclusive = no clear call, values can overlap the other calls; inactive = mostly above about 0.92. Some of the results follow.

Assay: chemical genetic growth profiling, strain panel (AID 1159580);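 note: tested at 20 µM; growth read once vehicle control cultures reached saturation at 30 °C; 1 = growth at the plate median or of vehicle wells; lower values mean less growth of the strain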
Conditions: S. cerevisiae deletion strains, growth OD

Measured: normalized growth

CCn1nc(C(=O)O)c(=O)c2cc3c(cc21)OCO3
inactive: locus YAL013W, strain DEP1, active compounds read low 1.01 | locus YAL021C, strain ccr4, active compounds read low 1 | locus YAL026C, strain drs2, active compounds read low 0.999 | locus YAL030W, strain snc1, active compounds read low 1.01 | locus YAL040C, strain CLN3, active compounds read low 0.955 | locus YBL061C, strain skt5, active compounds read low 1.02 | locus YBR009C, strain hhf1, active compounds read low 0.989 | locus YBR021W, strain FUR4, active compounds read low 1.03 | locus YBR023C, strain chs3, active compounds read low 1.03 | locus YBR171W, strain sec66, active compounds read low 1 | locus YBR229C, strain ROT2, active compounds read low 1.01 | locus YBR231C, strain swc5, active compounds read low 1.03 | locus YBR279W, strain paf1, active compounds read low 1 | locus YCL011C, strain gbp2, active compounds read low 0.987 | locus YCL016C, strain dcc1, active compounds read low 0.99 | locus YCL029C, strain bik1, active compounds read low 1.01 | locus YCL069W, strain vba3, active compounds read low 1.01 | locus YCR088W, strain abp1, active compounds read low 1 | locus YDL005C, strain med2, active compounds read low 0.998 | locus YDL035C, strain GPR1, active compounds read low 1 | locus YDL040C, strain nat1, active compounds read low 1.01 | locus YDL074C, strain BRE1, active compounds read low 1.04 | locus YDL101C, strain DUN1, active compounds read low 1.01 | locus YDL134C, strain PPH21, active compounds read low 1 | locus YDL185W, strain tfp1, active compounds read low 1.03 | locus YDL192W, strain arf1, active compounds read low 1.03 | locus YDR001C, strain nth1, active compounds read low 0.996 | locus YDR069C, strain doa4, active compounds read low 1.02 | locus YDR101C, strain arx1, active compounds read low 0.992 | locus YDR137W, strain rgp1, active compounds read low 0.949 | locus YDR150W, strain NUM1, active compounds read low 1.01 | locus YDR159W, strain sac3, active compounds read low 0.959 | locus YDR162C, strain NBP2, active compounds read low 1.01 | locus YDR195W, strain ref2 1.01 | locus YDR297W, strain sur2, active compounds read low 1.01 | locus YDR318W, strain mcm21, active compounds read low 1.02 | locus YDR334W, strain swr1, active compounds read low 1 | locus YDR335W, strain msn5, active compounds read low 1.01 | locus YDR363W, strain ESC2, active compounds read low 0.967 | locus YDR388W, active compounds read low 1.02 | locus YDR392W, strain spt3, active compounds read low 0.987 | locus YDR502C, strain sam2, active compounds read low 1.02 | locus YEL003W, strain gim4, active compounds read low 1.02 | locus YEL037C, strain rad23, active compounds read low 1.01 | locus YEL061C, strain CIN8 (second series), active compounds read low 1.01 | locus YEL061C, strain CIN8, active compounds read low 1.01 | locus YER002W, strain NOP16, active compounds read low 1.02 | locus YER015W, strain faa2, active compounds read low 1.02 | locus YER016W, strain bim1, active compounds read low 0.996 | locus YER110C, active compounds read low 1.02 | locus YER111C, strain swi4, active compounds read low 1 | locus YER155C, strain BEM2 (second series), active compounds read low 1.06 | locus YER155C, strain BEM2, active compounds read low 0.999 | locus YER167W, strain BCK2, active compounds read low 0.993 | locus YFR010W, strain ubp6, active compounds read low 1.03 | locus YGL078C, strain dbp3, active compounds read low 1.01 | locus YGL086W, strain mad1, active compounds read low 1 | locus YGL167C, strain pmr1, active compounds read low 1.03 | locus YGL173C, strain kem1, active compounds read low 1.01 | locus YGL227W, strain vid30, active compounds read low 1.01 | locus YGL240W, strain doc1, active compounds read low 1.03 | locus YGL248W, strain PDE1, active compounds read low 1.03 | locus YGL253W, strain hxk2, active compounds read low 1.01 | locus YGR078C, strain PAC10, active compounds read low 1.02 and 1.01 | locus YGR135W, strain pre9, active compounds read low 1.04 | locus YGR252W, strain gcn5, active compounds read low 1.05 | locus YHR013C, strain ard1, active compounds read low 1 | locus YHR027C, strain rpn1, active compounds read low 1.01 | locus YHR030C, strain SLT2, active compounds read low 1.01 and 0.999 | locus YHR079C, strain IRE1 (second series), active compounds read low 1.01 | locus YHR079C, strain IRE1, active compounds read low 0.999 | locus YHR094C, strain hxt1, active compounds read low 1.01 | locus YHR129C, strain ARP1, active compounds read low 1 | locus YHR142W, strain chs7, active compounds read low 1.01 | locus YHR200W, strain rpn10, active compounds read low 1.03 | locus YIL066C, strain RNR3, active compounds read low 1.01 | locus YIL073C, strain SPO22, active compounds read low 1.04 | locus YIL125W, strain kgd1, active compounds read low 1.01 | locus YIR030C, strain dcg1, active compounds read low 1.01 | locus YJL092W, strain hpr5, active compounds read low 1.02 | locus YJL095W, strain BCK1 (second series), active compounds read low 1.02 | locus YJL095W, strain BCK1, active compounds read low 1.04 and 0.983 | locus YJL115W, strain asf1, active compounds read low 1.01 | locus YJL129C, strain trk1, active compounds read low 1.02 | locus YJL134W, strain LCB3, active compounds read low 1.01 | locus YJL154C, strain vps35, active compounds read low 1.02 | locus YJL164C, strain tpk1, active compounds read low 1 | locus YJL166W, strain qcr8, active compounds read low 1.05 | locus YJL168C, strain set2, active compounds read low 1.02 | locus YJL187C, strain SWE1 (second series), active compounds read low 1.03 | locus YJL187C, strain SWE1, active compounds read low 1.02 | locus YJR043C, strain POL32, active compounds read low 0.999 | locus YJR066W, strain TOR1, active compounds read low 0.974 | locus YJR075W, strain HOC1, active compounds read low 1.03 | locus YKL009W, strain mrt4, active compounds read low 1.03 | locus YKL068W, active compounds read low 0.999 | locus YKL085W, strain MDH1 (second series), active compounds read low 1.03 | locus YKL085W, strain MDH1, active compounds read low 1.03 | locus YKL160W, strain elf1, active compounds read low 1.02 | locus YKR001C, strain vps1, active compounds read low 1 | locus YKR026C, strain gcn3, active compounds read low 0.993 | locus YKR091W, strain srl3, active compounds read low 1.02 | locus YLL001W, strain dnm1, active compounds read low 1.02 | locus YLL026W, active compounds read low 1 | locus YLL041C, strain sdh2, active compounds read low 1.01 | locus YLR027C, strain aat2, active compounds read low 1 | locus YLR039C, strain RIC1, active compounds read low 0.967 | locus YLR058C, strain SHM2, active compounds read low 1.02 | locus YLR102C, strain apc9, active compounds read low 1.01 | locus YLR113W, strain HOG1, active compounds read low 1 | locus YLR221C, strain rsa3, active compounds read low 1.02 | locus YLR258W, strain gsy2, active compounds read low 1.01 | locus YLR262C, strain YPT6 (second series), active compounds read low 0.964 | locus YLR262C, strain YPT6, active compounds read low 0.978 | locus YLR268W, strain sec22, active compounds read low 1.02 | locus YLR320W, strain mms22, active compounds read low 1 | locus YLR330W, strain CHS5, active compounds read low 1.01 | locus YLR342W, strain FKS1 (second series), active compounds read low 1.01 | locus YLR342W, strain FKS1, active compounds read low 1.02 | locus YLR357W, strain rsc2, active compounds read low 1.02 | locus YLR370C, strain arc18, active compounds read low 1.02 | locus YLR371W, strain rom2, active compounds read low 1.01 | locus YLR384C, strain iki3, active compounds read low 1.01 | locus YLR418C, strain cdc73, active compounds read low 1.07 | locus YML016C, strain PPZ1, active compounds read low 1.01 | locus YML032C, strain rad52, active compounds read low 1.03 | locus YML120C, strain ndi1, active compounds read low 1 | locus YML124C, strain tub3, active compounds read low 1.02 | locus YMR058W, strain fet3, active compounds read low 1.01 | locus YMR078C, strain ctf18, active compounds read low 1.02 | locus YMR125W, strain sto1, active compounds read low 1.02 | locus YMR129W, active compounds read low 1.01 | locus YMR205C, strain PFK2, active compounds read low 1.02 | locus YMR223W, strain ubp8, active compounds read low 1.03 | locus YMR231W, strain pep5, active compounds read low 1.01 | locus YMR307W, strain GAS1, active compounds read low 1.06 | locus YNL067W, strain RPL9B, active compounds read low 1.03 | locus YNL071W, strain lat1, active compounds read low 1 | locus YNL153C, strain GIM3, active compounds read low 1.02 | locus YNL175C, strain NOP13, active compounds read low 0.997 | locus YNL183C, strain NPR1, active compounds read low 0.928 | locus YNL197C, strain WHI3, active compounds read low 0.994 | locus YNL209W, strain ssb2, active compounds read low 1 | locus YNL224C, strain SQS1, active compounds read low 0.99 | locus YNL233W, strain BNI4, active compounds read low 1.02 | locus YNL248C, strain rpa49, active compounds read low 0.952 | locus YNL250W, strain rad50, active compounds read low 1.02 | locus YNL271C, strain bni1, active compounds read low 1.02 | locus YNL298W, strain CLA4, active compounds read low 1.02 | locus YNL307C, strain MCK1, active compounds read low 1.03 | locus YNL322C, strain KRE1 (second series), active compounds read low 1.01 | locus YNR049C, strain mso1, active compounds read low 1.01 | locus YNR052C, strain pop2, active compounds read low 1.01 | locus YOL012C, strain htz1 1.6 | locus YOL147C, strain pex11, active compounds read low 1.01 | locus YOR001W, strain rrp6, active compounds read low 1.03 | locus YOR061W, strain CKA2, active compounds read low 1.01 | locus YOR069W, strain VPS5, active compounds read low 1.01 | locus YOR070C, strain gyp1, active compounds read low 1 | locus YOR080W, strain dia2, active compounds read low 1.03 | locus YOR083W, strain WHI5 (second series), active compounds read low 0.976 | locus YOR083W, strain WHI5, active compounds read low 1.05 | locus YOR106W, strain vam3, active compounds read low 1.02 | locus YOR136W, strain idh2, active compounds read low 1.02 | locus YOR144C, strain elg1, active compounds read low 1.01 | locus YOR184W, strain ser1, active compounds read low 1.03 | locus YOR231W, strain MKK1, active compounds read low 1 | locus YOR265W, strain rbl2, active compounds read low 1 | locus YOR270C, strain vph1, active compounds read low 1.02 | locus YOR290C, strain snf2, active compounds read low 1 | locus YOR316C, strain cot1, active compounds read low 1.02 | locus YPL051W, strain arl3, active compounds read low 1.02 | locus YPL055C, strain LGE1, active compounds read low 1.04 and 1.01 | locus YPL078C, strain atp4, active compounds read low 1.03 | locus YPL106C, strain sse1, active compounds read low 0.989 | locus YPL240C, strain hsp82, active compounds read low 0.999 | locus YPL241C, strain CIN2, active compounds read low 1.01 | locus YPL256C, strain CLN2, active compounds read low 0.998 | locus YPR119W, strain clb2, active compounds read low 1.02 | locus YPR141C, strain kar3, active compounds read low 1.01 | locus YPR163C, strain tif3, active compounds read low 1.02 | locus YPR167C, strain met16, active compounds read low 1.01 | strain wtn01, active compounds read low 1.02
